Screens as filed in PubChem.
POLB inh – DNA polymerase beta (human) inhibition. Potency, µM (series often up to 114 µM), for inactives: at the highest dose activity change, negative = inhibition, actives largely listed as inhibitors. 1.3% of 340,000 active. P06746. AID 485314. Pol beta primer extension/strand displacement, fluorescence kinetic; further: potency means the concentration at half of the fitted maximal effect; on the % scale 0 is the no-effect control and ±100 the full control effect
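Curves were derived by four-parameter Hill fits of normalized qHTS data. The kinetic fluorescent primer-extension read was taken at 0 and 10 min after 50 nM substrate, following a 15 min room-temperature preincubation of 10 nM enzyme with compounds.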
FEN1 inh – blocks human flap endonuclease 1; P39748; Potency, µM (highest dose often 114 µM), inactives show at the top dose activity change, negative = inhibition, most hits filed as inhibitors; Recombinant FEN1 flap cleavage, fluorescence, 15 min; 0.35% of 390,000 active; further: potency means the concentration at half of the fitted maximal effect; on the % scale 0 is the no-effect control and ±100 the full control effect; nearly all actives have a fitted effect of over 65% in size
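Concentration–response screening of FEN1 (10 nM): 15 min compound preincubation at room temperature, reaction started with 50 nM substrate and read at 0 and 15 min. Corrected, normalized data were fitted by a four-parameter Hill equation.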
POLI inh – DNA polymerase iota (human) inhibition; Q9UNA4; Pol iota fluorescent replication assay, 10 min; Potency, µM (top dose mostly 115 µM), without a hit: at the top dose activity, negative = inhibition, usual class: inhibitors; 1% of 390,000 active; AID 588590; further: potency means the concentration at half of the fitted maximal effect
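Fluorescent replication assay read twice, at 0 min and 10 min after adding 50 nM (final) substrate. Enzyme (10 nM) and compounds were first incubated 15 min at room temperature; enzyme-free buffer wells were negative controls.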
Pol eta inh-1 – DNA polymerase eta (human) inhibition; Q9Y253; Potency, µM (series often up to 114 µM), without a hit: at the top dose activity change, negative = inhibition, actives largely listed as inhibitors; 1.2% of 390,000 active; AID 588591; recombinant Pol eta, fluorescent DNA replication assay; further: potency means the concentration at half of the fitted maximal effect; on the % scale 0 is the no-effect control and ±100 the full control effect
Target sequence (Q9Y253 whole entry, looked up): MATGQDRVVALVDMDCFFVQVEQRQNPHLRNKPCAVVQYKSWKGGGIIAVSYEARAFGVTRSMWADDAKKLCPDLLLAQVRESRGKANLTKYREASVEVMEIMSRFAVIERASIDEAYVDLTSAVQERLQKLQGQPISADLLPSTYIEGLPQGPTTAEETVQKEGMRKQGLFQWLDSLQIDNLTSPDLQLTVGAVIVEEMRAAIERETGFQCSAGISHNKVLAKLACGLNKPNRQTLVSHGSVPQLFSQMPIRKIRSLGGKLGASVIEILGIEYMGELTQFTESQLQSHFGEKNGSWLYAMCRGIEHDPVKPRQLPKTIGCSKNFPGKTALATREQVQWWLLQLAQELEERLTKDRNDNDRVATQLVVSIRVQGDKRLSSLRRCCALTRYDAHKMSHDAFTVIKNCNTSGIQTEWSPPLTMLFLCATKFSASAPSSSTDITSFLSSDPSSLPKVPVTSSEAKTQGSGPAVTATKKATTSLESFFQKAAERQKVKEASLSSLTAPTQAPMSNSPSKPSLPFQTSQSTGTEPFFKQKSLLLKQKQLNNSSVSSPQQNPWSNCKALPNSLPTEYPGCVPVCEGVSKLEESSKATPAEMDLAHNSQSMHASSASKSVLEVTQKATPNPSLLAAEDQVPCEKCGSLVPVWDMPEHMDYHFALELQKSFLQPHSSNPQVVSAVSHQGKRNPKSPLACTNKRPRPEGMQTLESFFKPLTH
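Pol eta at 10 nM preincubated with compounds 15 min at room temperature; reaction started with fluorescent substrate (50 nM final) and read kinetically at 0 and 10 min.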
WRN helicase inh – blocks human WRN helicase. WRN helicase unwinding, fluorescent forked duplex, kinetic. 0.46% of 360,000 active. Potency, µM (highest dose often 114 µM), for inactives: at the highest dose activity change, negative = inhibition, most hits filed as inhibitors; further: potency means the concentration at half of the fitted maximal effect; on the % scale 0 is the no-effect control and ±100 the full control effect; nearly all actives have a fitted effect of over 55% in size
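Enzyme (20 nM final) and test compound sit together 15 min at room temperature before substrate addition. Substrate is a single-forked duplex oligonucleotide (100 nM) labelled with fluorophore and quencher, with 2 mM ATP; helicase unwinding raises red fluorescence, read kinetically.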
Pol kappa inh-1 – blocks human DNA polymerase kappa activity; purified Pol kappa, fluorescent DNA synthesis assay, 10 min; Potency, µM (highest dose often 107 µM), without a hit: at the top dose activity, negative = inhibition, actives largely listed as inhibitors; Q9UBT6; 0.53% of 400,000 active; further: potency means the concentration at half of the fitted maximal effect; on the % scale 0 is the no-effect control and ±100 the full control effect
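Here, compound and 10 nM enzyme are combined for 15 min at room temperature; adding 50 nM substrate (final) starts DNA synthesis, tracked by fluorescence at 0 and 10 min against buffer-only wells.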
PGK validate – TbPGK inhibition, hit validation; shares compounds with Pol kappa inh-1; TbPGK coupled GAPDH assay, Kinase-Glo luminescence; Potency, µM (top dose mostly 57.5 µM), without a hit: top-dose activity change, negative = inhibition, most hits filed as inhibitors; 79% of 500 active; further: potency means the concentration at half of the fitted maximal effect; on the % scale 0 is the no-effect control and ±100 the full control effect; nearly all actives have a fitted effect of over 65% in size
Pol iota confirm – Inhibitors of human DNA polymerase iota, confirmation. shares compounds with Pol kappa inh-1. Pol iota primer extension, TAMRA/BHQ fluorescence. Potency, µM, usual class: inhibitors. 77% of 1,500 active. AID 720496; further: potency means the concentration at half of the fitted maximal effect
GALK confirm – galactokinase (human) inhibition, confirmation; Potency, µM (highest dose often 115 µM), for inactives: top-dose activity, negative = inhibition, hits mostly inhibitors; 70% of 150 active; purified GALK, Kinase-Glo ATP depletion luminescence; shares compounds with Pol eta inh-1
Redox cycling – counter-screen for GALK inhibitors: redox cycling H2O2 generation | shares compounds with Pol eta inh-1 | Phenol red-HRP H2O2 redox cycling, absorbance 600 nm | Potency, µM (highest dose often 115 µM), for inactives: at the top dose activity change, negative = H2O2 signal, usual class: inhibitors | 40% of 150 active | AID 2035
HEK293 viability – HEK-293 cytotoxicity, GALK inhibitor secondary; shares compounds with Pol eta inh-1; HEK-293 viability, ATP luminescence (CellTiter-Glo), 24/48 h; Potency, µM (top dose mostly 46.1 µM), for the others: at the top dose activity change, negative = cytotoxicity, hits mostly inhibitors; 10% of 170 active; AID 2547; further: potency means the concentration at half of the fitted maximal effect; on the % scale 0 is the no-effect control and ±100 the full control effect
Pol kappa inh-2 – confirmation of human DNA polymerase kappa inhibitors; Potency, µM, usual class: inhibitors; purified Pol-kappa, fluorescent strand-displacement substrate; 76% of 920 active; shares compounds with Pol eta inh-1; further: potency means the concentration at half of the fitted maximal effect
Pol eta inh-2 – confirmation of human DNA polymerase eta inhibitors | shares compounds with Pol eta inh-1 | Pol eta primer extension, TAMRA/BHQ fluorescence, 10 min | Potency, µM, usual class: inhibitors | 64% of 2,600 active | AID 720502; further: potency means the concentration at half of the fitted maximal effect
An asterisk follows results filed as active; u = inconclusive; x = not tested or not shown; [ ] = another dose, or the depositor's remark. Hits are enriched below; roughly 2.4% of the tested compounds scored in any of these assays. The call rests on the fitted dose curve; in most records, active means well fitted curve in the direction sought with a large enough effect; inconclusive means small, poorly fitted or top-dose-only effect, or another doubt; inactive means no such curve, though single readings can be large; an effect the other way counts as inactive or inconclusive.

SMILES	POLB inh	FEN1 inh	POLI inh	Pol eta inh-1	WRN helicase inh	Pol kappa inh-1	Pol iota confirm	Pol eta inh-2	others
Cc1ccc(Cn2c(C(=O)NCc3ccccc3Cl)cc3sccc32)cc1	2.6%	1.6%	14.2%	-3.4%	x	-22.1%	x	x
CN(C)c1cccc(C(=O)NNC(=O)NC2CCCCC2)c1	0.6%[57.1 µM]	0.6%	-9.4%	-10.9%	5.2%	-3.0%	x	x
COc1ccccc1CNc1ncncc1-c1ccccc1C(F)(F)F	x	x	x	x	x	0.4%[60.1 µM]	x	x
C=CCN1C(=O)/C(=C/c2ccc(OC(C)=O)c(OCC)c2[N+](=O)[O-])SC1=S	u	-20.1%	27.6%	20µM*	-34.2%	u	75.2*	67.5*	GALK confirm=u;Redox cycling=42.1µM*;HEK293 viability=u
Cc1ccc(NC(=O)NNC(=O)c2cc3ccccc3cc2O)cc1	u	-5.0%	-24.3%	-12.1%	-5.5%	-17.0%	x	x
Cc1cc(/C=N/NC(=O)C(O)(c2ccccc2)c2ccccc2)c(C)n1-c1cccc(C(=O)O)c1	15.8µM*	u	15.8µM*	10µM*	u	u	33.6*	15.1*
O=c1c(-c2c(O)cc(O)c3c(=O)cc(-c4ccc(O)cc4)oc23)c(-c2ccc(O)cc2)oc2cc(O)cc(O)c12	3.16µM*	50.1µM*	7.94µM*	3.55µM*	56.2µM*	35.5µM*	42.3*	42.6*
O=C(c1ccc(Br)cc1)N1CCN(CCc2ccncc2)CC1	15.5%	-1.2%	10.1%	-24.1%	x	-1.6%	x	x
COc1ccc(-c2csc(NC(=O)c3ccccc3NS(=O)(=O)c3ccc(F)c(F)c3)n2)cc1	u	u	u	u	u	u	u	u	GALK confirm=37.5µM*;Redox cycling=4.9%;HEK293 viability=3.97µM*;Pol kappa inh-2=u
CCc1ccc(C(=O)c2cn(CC(=O)Nc3ccc4c(c3)OCO4)c3ccc(CC)cc3c2=O)cc1	4.47µM*	3.2%	-93.7%	89.1µM*	x	-4.6%	42.3*	u
COc1cccc(C(=O)OCC(=O)Nc2sc3c(c2C(N)=O)CCC3)c1O	x	u	20µM*	22.4µM*	u	79.4µM*	42.3*	30.1*	Pol kappa inh-2=26.7*
Cc1[nH]n(-c2ccccc2)c(=O)c1C(C[N+](=O)[O-])c1ccccc1Cl (centres undefined)	-27.5%	-7.4%	-10.5%	-9.9%	-26.5%	-9.2%	x	x
COC1=CC(=O)c2c(ccc3ncnc(N)c23)C1=O	x	u	3.98µM*	4.47µM*	-34.2%	-5.5%	4.23*	8.49*
CCNC(=O)CCSc1nnc(-c2ccc(O)cc2)o1	u	-2.4%	17.8%	-13.0%	x	9.5%	x	x
O=C(COC(=O)c1ccc(OC(F)(F)F)cc1)Nc1ncccn1	x	-1.4%	u	17.8µM*	u	u	59.7*	75.7*	Pol kappa inh-2=u
COc1ccc(S(=O)(=O)N(CCO)c2ccccc2CN(C)CC=Cc2ccc(Cl)cc2)cc1	x	x	x	x	x	-18.5%[60.1 µM]	x	x
CC(C)NC(=O)N1CC2(CCN(C(=O)c3ccncc3)CC2)C1	x	x	x	x	x	-1.4%[60.1 µM]	x	x
O=C(Nc1nc2ccccc2[nH]1)c1ccc(F)cc1	4.1%	-2.5%	-4.8%[58.9 µM]	-7.0%	0.4%	-0.3%	x	x
CCn1c(N)nc2c1c(=O)n(C)c(=O)n2C	-19.5%	7.7%	30.5%	-1.1%	4.3%	4.9%	x	x
Cc1oc(-c2ccc(Cl)cc2)cc1-c1nn2c(-c3ccoc3C)nnc2s1	3.55µM*	-0.6%	u	4.47µM*	u	u	u	75.7*
O=C(NNC(=O)c1ccccc1Br)c1ccc2nc[nH]c2c1	22.4µM*	-24.8%	u	22.4µM*	-24.1%	u	u	53.6*
CN(C)c1ccc(-c2cc[nH]c(=O)c2N)cc1	x	x	x	x	x	x	u	x
CC1(OC(=O)c2ccc(Cl)nc2)C(=O)C=C2C=C3CCCN3C=C2C1=O (centres undefined)	25.1µM*	u	u	14.1µM*	u	50.1µM*	67*	47.8*
O=C1c2ccccc2C(=O)C12OC2c1cccc2ccccc12 (centres undefined)	10.1%	-7.7%	3.55µM*	20µM*	-10.4%[57.1 µM]	-2.1%	u	37.9*	GALK confirm=16.8µM*;Redox cycling=13.3µM*;HEK293 viability=-27.0%
O=C(O)COc1ccc2c(c1)O/C(=C\c1ccco1)C2=O	31.6µM*	u	11.2µM*	5.01µM*	u	79.4µM*	26.7*	30.1*	Pol kappa inh-2=6.7*
Cc1c(C(=O)O)sc2nc(/C=C/c3ccccc3OC(F)F)[nH]c(=O)c12	39.8µM*	u	u	u	-3.6%[11.6 µM]	-0.8%	75.2*	u
CCOc1ccc2[nH]c(C(=O)N/N=C/c3ccc(OC)cc3)cc2c1	15.3%	-11.6%	-7.8%	-9.4%	2.3%	-1.2%	x	x
CCc1nn(CC(=O)NC(C)CC)c(=O)c2cc3c(OC)cccc3n12 (centres undefined)	27.5%	7.7%	38.0%	-11.7%	x	14.9%	x	x
O=C(O)c1[nH]c2ccccc2c1C(c1ccccc1)c1c(C(=O)O)[nH]c2ccccc12	u	-3.9%	-24.3%	-16.4%	-15.8%	-36.3%	x	x
O=C(N/N=C/c1cn(Cc2ccccc2)c2ccccc12)c1cc(O)cc(O)c1	31.6µM*	-14.1%	u	44.7µM*	-18.7%[11.6 µM]	u	33.6*	30.1*	Pol kappa inh-2=18.9*
